Experimental data from PubChem BioAssay.
The source made the active and inactive calls. Cut-off read from the data, not from the text of the source, unless noted: active = inhibition above about 28%; inactive = the rest.

How the values were obtained:
[1] = StAR promoter reporter inhibitors, counter-screen for LRH-1 inverse agonist project, cell-based, luminescence, high throughput (AID 651611); conditions: StAR promoter luciferase reporter counterscreen, at 3.6 µM, hits give high values
[2] = target: Nuclear receptor subfamily 5 group A member 2 (Homo sapiens) (UniProt O00482); test: LRH-1 (NR5A2) inverse agonists, retest, confirmation, cell-based, luminescence (AID 651613; in the data active = inhibition above about 42%;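 note: HEK293T cells co-transfected with LRH-1 and StAR promoter luciferase reporter; 0% = vehicle wells and 100% = parental cells lacking receptor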); conditions: cell-based LRH-1 luciferase reporter, inverse agonism; at 3.6 µM; hits give high values
Sequence of Nuclear receptor subfamily 5 group A member 2 (Homo sapiens) (O00482 whole entry, looked up): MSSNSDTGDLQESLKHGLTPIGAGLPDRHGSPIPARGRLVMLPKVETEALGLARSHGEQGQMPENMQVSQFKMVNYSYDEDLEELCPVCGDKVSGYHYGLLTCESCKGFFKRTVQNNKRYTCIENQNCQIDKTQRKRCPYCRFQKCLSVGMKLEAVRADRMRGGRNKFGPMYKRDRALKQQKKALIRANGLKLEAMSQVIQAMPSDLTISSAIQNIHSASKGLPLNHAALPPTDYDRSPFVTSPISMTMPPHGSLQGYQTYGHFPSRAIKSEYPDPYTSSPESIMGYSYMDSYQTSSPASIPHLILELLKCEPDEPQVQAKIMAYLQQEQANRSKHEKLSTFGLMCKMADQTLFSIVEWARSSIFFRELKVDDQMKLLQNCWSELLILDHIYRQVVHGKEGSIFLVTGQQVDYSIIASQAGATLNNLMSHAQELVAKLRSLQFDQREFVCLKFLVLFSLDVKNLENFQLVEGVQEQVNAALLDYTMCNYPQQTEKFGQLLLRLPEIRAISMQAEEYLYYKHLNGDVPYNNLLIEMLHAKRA

[3] = target: Steroidogenic factor 1 (Homo sapiens) (UniProt Q13285); test: SF1 (NR5A1) inverse agonists, counter-screen for LRH-1 inverse agonist project, cell-based, luminescence, high throughput (AID 651614; in the data active = inhibition above about 44%;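 note: cells cotransfected with StAR promoter reporter and SF1 expression vector; 0% = vehicle on cells with receptor and 100% = vehicle on cells lacking receptor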); conditions: cell-based SF1 luciferase reporter, at 3.6 µM, hits give high values
Sequence of Steroidogenic factor 1 (Homo sapiens) (Q13285 whole entry, looked up, the tested form may be a part): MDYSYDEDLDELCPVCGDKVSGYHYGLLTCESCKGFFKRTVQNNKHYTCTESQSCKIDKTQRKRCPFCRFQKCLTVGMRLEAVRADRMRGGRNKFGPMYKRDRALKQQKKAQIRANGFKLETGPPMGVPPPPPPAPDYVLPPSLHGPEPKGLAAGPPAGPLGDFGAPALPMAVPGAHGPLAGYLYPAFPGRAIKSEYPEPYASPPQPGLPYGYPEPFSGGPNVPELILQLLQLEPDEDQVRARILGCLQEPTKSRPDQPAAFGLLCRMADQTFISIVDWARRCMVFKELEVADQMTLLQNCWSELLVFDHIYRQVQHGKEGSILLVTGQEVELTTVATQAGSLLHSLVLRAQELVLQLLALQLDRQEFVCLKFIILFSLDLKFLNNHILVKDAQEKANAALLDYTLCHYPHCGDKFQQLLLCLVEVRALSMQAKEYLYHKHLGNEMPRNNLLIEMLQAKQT

[4] = VP16 transactivation reporter inhibitors, counter-screen for LRH-1 inverse agonist project, cell-based, luminescence, high throughput (AID 651615; in the data active = inhibition above about 33%); conditions: Gal4-VP16 luciferase reporter cells, at 3.6 µM, hits give high values

Structure (SMILES)	inhibition [1]	inhibition [2]	inhibition [3]	inhibition [4]
O=C(c1ccc([N+](=O)[O-])o1)N1CCN(c2nc3c(Cl)cccc3s2)CC1	10.8% (inactive)	64.6% (active)	61.3% (active)	3.24% (inactive)
Oc1cccc(Nc2nc(-c3ccccc3Cl)nc3ccccc23)c1	9.52% (inactive)	54.2% (active)	48.3% (active)	-9.51% (inactive)
CC(=O)Nc1ccc(NC(=O)CSc2nc3nc(-c4cccs4)cc(C(F)(F)F)c3c(=O)[nH]2)cc1	8.21% (inactive)	54.2% (active)	49.2% (active)	-4.54% (inactive)
O=C(NC1CCCCC1)c1ccc([N+](=O)[O-])o1	24.6% (inactive)	54.9% (active)	54.4% (active)	-17.1% (inactive)
CCN1C(=O)c2cccc3c(NC(=O)c4cccc(N5C(=O)CCC5=O)c4)ccc1c23	21.9% (inactive)	51.3% (active)	50.1% (active)	-48.1% (inactive)
COc1ccc(CNC(=O)c2cccc3c(-c4cnn(C)c4)coc23)cc1OC	12.8% (inactive)	46.2% (active)	46% (active)	36.4% (active)
O=C(NC(NNc1ccc([N+](=O)[O-])cc1)(C(F)(F)F)C(F)(F)F)c1ccccc1Cl	7.51% (inactive)	18.4% (inactive)	34.1% (inactive)	5.04% (inactive)
c1ccc(-n2nnnc2-c2cccc3ccccc23)cc1	42% (active)	52.5% (active)	62.6% (active)	23% (inactive)
Oc1[nH]c2ccc(Br)cc2c1N=NC(=S)N1CCOCC1	83.2% (active)	93.8% (active)	87.7% (active)	55.5% (active)
Nc1ccc(Br)c2cccnc12	3.69% (inactive)	26.2% (inactive)	24.8% (inactive)	-9.28% (inactive)
O=C(Nc1ccc(Nc2ccccc2)cc1)c1cc([N+](=O)[O-])ccc1Cl	6% (inactive)	52.7% (active)	53.4% (active)	9.35% (inactive)
CC(=O)Oc1ccc(N(C(C)=O)S(=O)(=O)c2ccccc2)c2ccccc12	13% (inactive)	31.6% (inactive)	34.9% (inactive)	-3.17% (inactive)
CCOc1ccc(CCNC(=O)COC(=O)/C=C/c2ccc(OC(F)F)c(OC)c2)cc1OCC	12.5% (inactive)	51.5% (active)	47.1% (active)	-3.71% (inactive)
Cc1onc(-c2c(F)cccc2Cl)c1C(=O)c1ccc(F)cc1	2% (inactive)	46.1% (active)	46.2% (active)	-8.21% (inactive)
CC(=O)C1=C(c2cccc([N+](=O)[O-])c2)N(C(C)=O)n2c(C)nnc2S1	5.25% (inactive)	58.4% (active)	50.3% (active)	-4.12% (inactive)
COc1cccc(-c2cnc3c(NC(C)=O)cc(-c4ccc(S(C)(=O)=O)cc4)cn23)c1	15.6% (inactive)	53.3% (active)	41.6% (inactive)	-13.3% (inactive)
Cc1cc2ccccn2c1C(=O)c1ccc([N+](=O)[O-])o1	41% (active)	68.3% (active)	62.2% (active)	-0.71% (inactive)
C=CC[n+]1c(/C=C2\C=Cc3cc(C)ccc3N2CC)ccc2ccccc21	80.6% (active)	110% (active)	95.5% (active)	95.8% (active)
N#CCSc1ccccc1NC(=O)CN1C(=O)C2CC=CCC2C1=O (stereo not drawn)	10.9% (inactive)	58.1% (active)	60.2% (active)	-7.26% (inactive)
Cc1ccc(NC(=O)COC(=O)CCC2CCCC2)c(Br)c1	5.75% (inactive)	40.9% (inactive)	46.2% (active)	-5.49% (inactive)
COc1cc(NC(=O)Cn2ccsc2=N)c(C)cc1[N+](=O)[O-]	11.8% (inactive)	49.5% (active)	58% (active)	-0.82% (inactive)
Oc1[nH]c2ccccc2c1N=NC(=S)N1CCOCC1	74.8% (active)	78.3% (active)	80% (active)	55.2% (active)
O=C(NCCCNc1ccc([N+](=O)[O-])cc1)C(F)(F)F	9.72% (inactive)	54.9% (active)	52.4% (active)	-18.2% (inactive)
Cn1ncc(Cl)c1C(=O)NCc1ccc2c(c1)OCO2	-2.54% (inactive)	45.4% (active)	50.1% (active)	15.7% (inactive)
O=C(c1ccccc1)N1CCN(c2ccc([N+](=O)[O-])c(N3CCOCC3)c2)CC1	9.16% (inactive)	39.5% (inactive)	34.7% (inactive)	3.81% (inactive)
O=C(COC(=O)CCN1C(=O)C2CC=CCC2C1=O)NCCc1ccc(F)cc1 (stereo not drawn)	7.75% (inactive)	63.2% (active)	55% (active)	-1.34% (inactive)
CCC(NC(=O)c1cc(COc2cc(C)c(Cl)c(C)c2)on1)c1ccncc1 (stereo not drawn)	0.99% (inactive)	52.5% (active)	50.9% (active)	8.52% (inactive)
